Results with a measured potency or affinity are listed apart. Records with an inconclusive call do not appear. Activity calls are given as the source filed them.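 How the source made its calls: active means cell viability loss with a fitted half-maximal concentration at or below twice the top valid dose; inconclusive means flat curve losing 30 to 70% viability, or a poor fit; inactive means the rest.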
assay: HEK293 cell cytotoxicity, dose response, cytotoxicity control, ATP luminescence, dry powder, set 3 (AID 743131); details: HEK293T viability, ATP luminescence CellTiter-Glo, 72 h; series mostly up to 26 µM; activity change, negative = cytotoxicity: at the top concentration

Compound | activity change, negative = cytotoxicity | outcome
Fc1cccc2c1[nH]c(=S)n2CCOc1ccccc1 | -3.62% (inactive) | 
Cc1ccc(OCCn2c(C)nc3ccccc32)cc1 | 15.1% [at 12 µM] (inactive) | 
COC(=O)C1=C(C)N(Cc2ccc(Cl)cc2)C(=S)NC1c1ccc(Br)cc1 (stereo not given) | -33.6% (inactive) | 
S=c1[nH]c2ccccc2n1CCOc1ccccc1 | 53.8% (inactive) | 
Cc1ccc(OCCn2cnc3ccccc32)cc1 | -38.3% (inactive) | 
S=c1[nH]c2cccc(Cl)c2n1CCOc1ccccc1 | 78.6% (inactive) | 
Cc1ccc2c(c1)[nH]c(=S)n2CCOc1ccccc1 | -15.2% (inactive) | 
O=c1[nH]c2ccccc2n1CCOc1ccccc1 |  | inactive
Cc1ccc(OCCn2c(=S)[nH]c3ccccc32)cc1 | -24.8% (inactive) | 
CCOC(=O)c1c(-c2ccc(F)cc2)csc1NC(=O)CN1CCN(C)CC1 | 22.6% (inactive) | 
COC(=O)C1=C(C)N(Cc2ccc(Br)cc2)C(=S)NC1c1ccc(OC)cc1 (stereo not given) | 128% (inactive) | 
COC(=O)C1=C(C)N(Cc2ccc(Br)cc2)C(=S)NC1c1ccc(F)cc1 (stereo not given) | -33.5% (inactive) | 
CCOC(=O)c1c(-c2ccc(OC)cc2)csc1NC(=O)CN(C)CC(=O)N(C)C | -10.6% (inactive) | 
Fc1ccccc1OCCn1c(=S)[nH]c2ccccc21 | -13.6% (inactive) | 
CCOc1ccc(OCCn2c(=S)[nH]c3ccccc32)cc1 | -54% (inactive) | 
Cc1ccc(OCCn2c(SCCO)nc3ccccc32)c(C(C)C)c1 | -15.3% (inactive) | 
COC(=O)C1=C(C)N(Cc2ccc(F)cc2)C(=S)NC1c1cccc(F)c1 (stereo not given) | -20.6% (inactive) | 
CCOC(=O)c1c(-c2ccc(F)cc2)csc1NC(=O)CN1CCN(CC)CC1 | -39% (inactive) | 
CCOC(=O)c1c(-c2ccc(C(C)(C)C)cc2)csc1NC(=O)CN1CCN(C)CC1 | -61.1% (inactive) | 
S=c1[nH]c2ccccc2n1CCOc1ccc(Cl)cc1 | -22.7% (inactive) | 
